Structures can show the parent of a compound that is named as a salt.

For this assay, the system named is HEPG2. Put plainly: Euclidean distance of Cell Painting phenotypic profile (signed KS, 77 features) to DMSO centroid (dimensionless distance); 5 or 10 uM (library dependent); higher = stronger phenotypic change vs DMSO (phenoactivity). The note with it: 48 h. Summed up: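 At 10 or 5 uM, as set by the library, and 0.1% DMSO final, compounds were applied for 48 h to five cancer lines and one healthy fibroblast line. Stained cells were imaged confocally at 20X in 9 fields per well, and Harmony extracted 77 features scored as signed Kolmogorov-Smirnov statistics against vehicle wells on the same plate. Profiles underwent plate-position correction, correlation weighting and replicate averaging at the top dose. Phenoactivity is the Euclidean distance from each such profile to the median vehicle profile.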
Take `Cn1cnc2c1c(=O)[nH]c(=O)n2C` [Theobromine]: the Euclidean distance was 1.77.

Take `Nc1nc(OCc2cc(Br)cs2)c2[nH]cnc2n1` [Lomeguatrib]: the Euclidean distance is 0.861.

`Cc1nnc(SCC2=C(C(=O)O)N3C(=O)[C@@H](NC(=O)Cn4cnnn4)[C@H]3SC2)s1` [Cefazolin Sodium] returned an Euclidean distance of 1.06.

Turning to `c1ccc2[nH]c(-c3cscn3)nc2c1` [Thiabendazole], the Euclidean distance is 1.93.

`CCC(Cc1c(I)cc(I)c(N)c1I)C(=O)O` (stereo not given) [Iopanoic acid] registered an Euclidean distance of 0.765.

In turn, `CCOC(=O)[C@H](CCc1ccccc1)N[C@H]1CS[C@H](c2cccs2)CN(CC(=O)O)C1=O` [Temocapril HCl] displayed an Euclidean distance of 0.434.

In turn, `C[C@]12CC[C@@H]3c4ccc(O)cc4C[C@@H](CCCCCCCCC[S+]([O-])CCCC(F)(F)C(F)(F)F)[C@H]3[C@@H]1CC[C@@H]2O` (stereo not given in full) [Fulvestrant] had an Euclidean distance of 0.76.

The molecule `N#CC[C@H](C1CCCC1)n1cc(-c2ncnc3[nH]ccc23)cn1` [Ruxolitinib Phosphate] returned an Euclidean distance of 1.1.

Take `C[S+](CC[C@H](N)C(=O)[O-])C[C@H]1O[C@@H](n2cnc3c(N)ncnc32)[C@H](O)[C@@H]1O` (stereo not given in full) [Ademetionine]: the Euclidean distance is 0.304.

Turning to `OC[C@@H](O)[C@@H](O)[C@H](O)[C@H](O)CO` [D-Mannitol], the Euclidean distance amounted to 0.415.

Molecule `COC(=O)c1ccc(O)cc1` [Methyl 4-hydroxybenzoate] registered an Euclidean distance of 0.627.

Regarding `CCCCC1C(=O)N(c2ccccc2)N(c2ccccc2)C1=O` [Phenylbutazone], the Euclidean distance stood at 0.482.

Molecule `Cc1nc2n(c(=O)c1CCN1CCC(c3noc4cc(F)ccc34)CC1)CCCC2` [Risperidone] gave an Euclidean distance of 0.51.

Molecule `CC[C@H](C)C(=O)O[C@H]1C[C@@H](C)C=C2C=C[C@H](C)[C@H](CC[C@@H]3C[C@@H](O)CC(=O)O3)[C@H]21` [Lovastatin] gave an Euclidean distance of 2.11.

Molecule `COc1ccccc1O` [Guaiacol] returned an Euclidean distance of 0.511.

In turn, `O=C(O)c1cn(-c2ccc(F)cc2)c2cc(N3CCNCC3)c(F)cc2c1=O` [Sarafloxacin HCl] came in with an Euclidean distance of 0.601.

As to `NS(=O)(=O)NCCNc1nonc1/C(=N/O)Nc1ccc(F)c(Br)c1`, the Euclidean distance was found to be 0.971.

With `O=C1C(O)=C([C@H]2CC[C@H](c3ccc(Cl)cc3)CC2)C(=O)c2ccccc21` [Atovaquone], the Euclidean distance is 0.566.

`C=CC(=O)N1C[C@H](Nc2ncnc3[nH]ccc23)CC[C@@H]1C` came in with an Euclidean distance of 0.582.

`CC(C)(C)OC(=O)N[C@H]1CCCCC/C=C\[C@@H]2C[C@@]2(C(=O)NS(=O)(=O)C2CC2)NC(=O)[C@@H]2C[C@@H](OC(=O)N3Cc4cccc(F)c4C3)CN2C1=O` [Danoprevir (ITMN-191)]: the Euclidean distance is 2.24.

`Cc1cc(-n2c(=O)[nH]c(=O)n(C)c2=O)ccc1Oc1ccc(SC(F)(F)F)cc1` [Toltrazuril] showed an Euclidean distance of 0.651.

`CC(COc1ccccc1Cc1ccccc1)N1CCCCC1` (stereo not given) [Benproperine phosphate] came in with an Euclidean distance of 1.58.

`CCOC(=O)C1=C(COCCN)NC(C)=C(C(=O)OC)[C@@H]1c1ccccc1Cl` [Levamlodipine] gave an Euclidean distance of 0.978.

As to `COc1ccccc1OCC(O)CO` (stereo not given) [Guaifenesin], the Euclidean distance was determined as 1.99.

In turn, `COCCOC(=O)C1=C(C)NC(C)=C(C(=O)OC(C)C)C1c1cccc([N+](=O)[O-])c1` (stereo not given) [Nimodipine] came in with an Euclidean distance of 1.96.

`COC(=O)C1=C(C)NC(C)=C(C(=O)OCCN(C)Cc2ccccc2)C1c1cccc([N+](=O)[O-])c1` (stereo not given) [Nicardipine HCl] had an Euclidean distance of 1.24.

Take `CC#CC(=O)N1CCC[C@H]1c1nc(-c2ccc(C(=O)Nc3ccccn3)cc2)c2c(N)nccn12` [Acalabrutinib (ACP-196)]: the Euclidean distance was determined as 3.25.

In turn, `COc1cc(Nc2ncc(F)c(Nc3ccc4c(n3)N(COP(=O)(O)O)C(=O)C(C)(C)O4)n2)cc(OC)c1OC` [R788 (Fostamatinib) Disodium] had an Euclidean distance of 0.696.

On to `CC(C)(C)c1nc(-c2cccc(NS(=O)(=O)c3c(F)cccc3F)c2F)c(-c2ccnc(N)n2)s1` [Dabrafenib Mesylate], for which the Euclidean distance is 1.3.

The molecule `COc1ccc2cc([C@H](C)C(=O)O)ccc2c1` [Naproxen] displayed an Euclidean distance of 1.13.

In the case of `NCCS` [2-Aminoethanethiol], the Euclidean distance is 0.508.

`Cn1cc(Nc2nccc(N3C[C@H]4CC[C@@H](C3)N4C(=O)[C@@H]3CC3(F)F)n2)cn1` had an Euclidean distance of 0.594.

In turn, `CCN(CC)CCOC(=O)c1ccc(N)cc1` [Procaine HCl] had an Euclidean distance of 0.478.

As to `O=c1c(O)c(-c2ccc(O)c(O)c2)oc2cc(O)ccc12` [Fisetin], the Euclidean distance is 0.906.

Turning to `CC(C)NCC(O)COc1ccc(CC(N)=O)cc1` (stereo not given) [Atenolol], the Euclidean distance is 1.22.

For the origin of these results see the supplement of paper PMC10127200.
